Assay results published in PubChem BioAssay (NCI).
This is part of a sample that, as a whole, favours compounds with a hit. Of some 83,000 tested, about 20% had one in any assay.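 Testing used 96-well plates and a 48-hour single-concentration exposure. Example: -40 means 40% of the starting cells died.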 Active and inactive are the calls of the source. How the source made its calls: active means growth percent below 10; inactive means the rest.

How the values were obtained:
Assay in all cases: NCI-60 one-dose screen, 48 h (100 = growth as untreated, 0 = no growth, -100 = all killed)
Conditions in all cases: 10 µM unless noted
HCT-15 colon = tested on: HCT-15 colon
HT29 colon = tested on: HT29 colon
SNB-75 CNS = tested on: SNB-75 CNS
SNB-19 CNS = tested on: SNB-19 CNS
U251 CNS = tested on: U251 CNS
PC-3 prostate = tested on: PC-3 prostate
SK-MEL-5 melanoma = tested on: SK-MEL-5 melanoma
UACC-62 melanoma = tested on: UACC-62 melanoma
LOX IMVI melanoma = tested on: LOX IMVI melanoma
SK-MEL-28 melanoma = tested on: SK-MEL-28 melanoma
SK-MEL-2 melanoma = tested on: SK-MEL-2 melanoma
EKVX NSCLC = tested on: EKVX NSCLC
SN12C renal = tested on: SN12C renal
UO-31 renal = tested on: UO-31 renal
TK-10 renal = tested on: TK-10 renal
ACHN renal = tested on: ACHN renal
CAKI-1 renal = tested on: CAKI-1 renal
A498 renal = tested on: A498 renal
CCRF-CEM leukemia = tested on: CCRF-CEM leukemia
MOLT-4 leukemia = tested on: MOLT-4 leukemia

Measured: growth

C=C1C(=O)O[C@H]2[C@H]1CC/C(CNC(=O)c1cc3ccccc3[nH]1)=C\CC[C@@]1(C)O[C@@H]21
active: HCT-15 colon -78.9% | HT29 colon -59.7% | U251 CNS -16.8% | PC-3 prostate -48.5% | SK-MEL-5 melanoma -87.6% | UACC-62 melanoma -74.9% | LOX IMVI melanoma -78.8% | SK-MEL-28 melanoma -57.6% | SK-MEL-2 melanoma -60.8% | SN12C renal -43.3% | UO-31 renal -73.5% | TK-10 renal -89.9% | ACHN renal -77.6% | CAKI-1 renal -60.4% | A498 renal -63.4% | CCRF-CEM leukemia -35.7% | MOLT-4 leukemia -35.5%
inactive: SNB-75 CNS 48.4% | SNB-19 CNS 22.4% | EKVX NSCLC 14%

CC[C@]12C=CCN3CC[C@@]4(c5ccc(OC)cc5N(C)[C@H]4[C@@](O)(C(=O)OC)[C@@H]1OC(=O)CCCN1CCOCC1)[C@@H]32
inactive: HCT-15 colon 110% | HT29 colon 110% | SNB-75 CNS 91.5% | SNB-19 CNS 101% | U251 CNS 101% | PC-3 prostate 105% | SK-MEL-5 melanoma 103% | UACC-62 melanoma 97.6% | LOX IMVI melanoma 110% | SK-MEL-28 melanoma 109% | SK-MEL-2 melanoma 109% | EKVX NSCLC 111% | SN12C renal 105% | UO-31 renal 94.1% | TK-10 renal 99.8% | ACHN renal 110% | CAKI-1 renal 94.2% | A498 renal 113% | CCRF-CEM leukemia 107% | MOLT-4 leukemia 102%

CC[C@@H](c1ccc2cc(OC)ccc2c1)C(C)(C)C(=O)F
inactive: HCT-15 colon 104% | HT29 colon 118% | SNB-75 CNS 106% | SNB-19 CNS 91.9% | U251 CNS 98.8% | PC-3 prostate 101% | SK-MEL-5 melanoma 106% | UACC-62 melanoma 103% | LOX IMVI melanoma 91.4% | SK-MEL-28 melanoma 106% | SK-MEL-2 melanoma 94.8% | EKVX NSCLC 96.1% | SN12C renal 105% | UO-31 renal 97% | TK-10 renal 126% | ACHN renal 104% | CAKI-1 renal 76.8% | A498 renal 98.4% | CCRF-CEM leukemia 114% | MOLT-4 leukemia 99.2%
